Screening results from PubChem BioAssay.
Peg3 prom inh = inhibitors of Peg3 promoter | 360,000 tested, 1.7% active | AID 588405 | HeLa PEG-Prom luciferase reporter, luminescence, overnight | inhibition, % at 20 µM;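 active = inhibition of at least 50% at 20 µM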
HIF-2a inh = inhibitors of HIF-2a | 786-0 RCC cells HIF-2a reporter, luciferase luminescence, overnight | inhibition, % at 18.8 µM | 360,000 tested, 0.72% active | AID 624352;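 active = inhibition of the luminescence signal of 40% or more relative to plate controls, in a single-dose primary screen at 18.75 µM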
TROY signal inh = TROY signaling inhibition; Q293 LMP1-TROYcd NF-kB luciferase reporter, 4 h; AID 1347056; inhibition, % at 10 µM; 360,000 tested, 0.98% active;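 active = compounds whose plate-normalised and pattern-corrected inhibition of the luciferase reporter signal at the single screening dose is 50% or more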
MITF TRPM1 inh = reduces MITF-dependent TRPM1 promoter luciferase signal; SK-MEL-5 TRPM1 promoter luciferase, 24 h; inhibition, % at 12.5 µM; 330,000 tested, 0.83% active;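 active = mean inhibition across replicates of 60% or more, whatever share of single replicates reaches that level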
LMP1 NFkB inh = reduces LMP1-driven NF-kappaB luciferase signal. AID 504558. 350,000 tested, 0.69% active. LMP1-induced NF-kappaB luciferase reporter cells, luminescence. inhibition, % at 12.5 µM; in the data active = inhibition above about 41%
TWEAK-Fn14 inh = inhibitors of TWEAK-Fn14 interaction signaling | 360,000 tested, 2% active | AID 1159606 | inhibition, % at 10 µM | TWEAK-stimulated Fn14 reporter cells, luciferase luminescence, 8 h; in the data active = inhibition above about 50%
Mdm2-MdmX confirm = Mdm2/MdmX (human) interaction inhibition, confirmed. AID 504601. 740 tested, 99% active. shares compounds with HIF-2a inh. SaOS-2 split-luciferase Mdm2/MdmX complementation, luminescence. inhibition, % at 8 µM;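 active = mean inhibition of the luminescence signal across two replicates at or above 26 percent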
Target sequence (O15151 whole entry, looked up): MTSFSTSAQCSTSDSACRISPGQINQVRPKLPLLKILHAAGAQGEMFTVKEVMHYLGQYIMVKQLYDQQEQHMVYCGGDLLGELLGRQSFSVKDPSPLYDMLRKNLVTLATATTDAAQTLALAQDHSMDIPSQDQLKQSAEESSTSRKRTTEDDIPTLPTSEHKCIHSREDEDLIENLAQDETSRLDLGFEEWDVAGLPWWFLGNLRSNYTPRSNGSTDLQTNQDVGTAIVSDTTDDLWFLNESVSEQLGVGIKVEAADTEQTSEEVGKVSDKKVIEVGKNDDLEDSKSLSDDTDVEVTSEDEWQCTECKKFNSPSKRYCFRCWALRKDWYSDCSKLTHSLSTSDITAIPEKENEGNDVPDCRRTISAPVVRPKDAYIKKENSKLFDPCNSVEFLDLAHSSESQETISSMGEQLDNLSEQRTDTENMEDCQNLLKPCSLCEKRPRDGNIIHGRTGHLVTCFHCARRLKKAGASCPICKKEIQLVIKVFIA
Target sequence (Q00987 whole entry, looked up): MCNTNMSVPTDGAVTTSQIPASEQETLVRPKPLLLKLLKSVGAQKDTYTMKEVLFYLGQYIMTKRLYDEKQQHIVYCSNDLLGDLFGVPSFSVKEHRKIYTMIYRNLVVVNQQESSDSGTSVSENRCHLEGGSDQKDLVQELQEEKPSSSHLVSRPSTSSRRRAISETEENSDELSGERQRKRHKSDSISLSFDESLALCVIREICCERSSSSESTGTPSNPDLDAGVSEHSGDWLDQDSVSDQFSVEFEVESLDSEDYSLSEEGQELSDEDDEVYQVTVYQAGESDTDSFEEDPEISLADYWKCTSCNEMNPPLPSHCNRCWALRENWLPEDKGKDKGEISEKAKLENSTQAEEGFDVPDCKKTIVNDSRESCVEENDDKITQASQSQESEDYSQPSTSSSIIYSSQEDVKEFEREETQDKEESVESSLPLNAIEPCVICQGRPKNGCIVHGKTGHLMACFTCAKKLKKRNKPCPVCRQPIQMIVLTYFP
HIF-2a inh conf = confirmation of HIF-2a inhibitors; shares compounds with HIF-2a inh; 786-0 RCC cells, HIF-2a luciferase reporter luminescence, overnight; inhibition, % at 18.8 µM; 1,800 tested, 56% active; AID 651580;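 active = mean inhibition across four replicates of at least 40 percent at the single tested concentration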
HIF-1a counter = HIF-1a inhibition counter-screen for HIF-2a hits. shares compounds with HIF-2a inh. MiaPaCa-2 HIF-1a luciferase reporter, desferoxamine, overnight. inhibition, % at 18.8 µM. 1,800 tested, 72% active;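 active = mean inhibition of the reporter signal across four replicates at the single tested dose of 50% or more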
Of the large screens only hits and unclear results are named; the others gave an inactive call (follow-up assays come after a bar, where shown). In the library only some 4% were active in any assay of this set; here they are far more common.

O=C(NC1CCCCCC1)c1ccc([N+](=O)[O-])s1	HIF-2a inh 60, MITF TRPM1 inh 71 | HIF-2a inh conf 74 | HIF-1a counter 77
CN(CCCCCCCCCCN(C)C(=O)Oc1cccc([N+](C)(C)C)c1)C(=O)Oc1cccc([N+](C)(C)C)c1	none
O=C(O)c1cc(Nc2cc(Cl)c3nonc3c2[N+](=O)[O-])ccc1O	none
Cc1cccn2c(=O)c3cc(C(=O)NCCc4ccccc4)c(=N)n(Cc4ccco4)c3nc12	HIF-2a inh 93, TWEAK-Fn14 inh 101 | Mdm2-MdmX confirm 29 | HIF-2a inh conf inactive | HIF-1a counter 83
N#CC(C#N)=C1C=CC=CN1/C(=C\c1ccccc1Cl)C(=O)c1ccccc1	Peg3 prom inh 108, HIF-2a inh 97, MITF TRPM1 inh 77 | HIF-2a inh conf 88 | HIF-1a counter 94
Cc1csc(=O)n1CCC(=O)OCC(=O)NCc1ccccc1	none (no result: MITF TRPM1 inh)
O=C(COC(=O)CN1C(=O)NC2(CCCC2)C1=O)Nc1c(Cl)cccc1C(F)(F)F	none
COC(=O)c1ccc(C(=O)OC)c(-n2c(=O)c3ccccc3c3ccccc3c2=O)c1	HIF-2a inh 45 | HIF-2a inh conf 52 | HIF-1a counter inactive
CCc1c(C)nc(N2CCN(c3ccccc3)CC2)[nH]c1=O	none
COc1ccc(C2NC(=O)NC(C)=C2C(=O)OC2CCCC(C)C2)cc1 (stereo not drawn)	Peg3 prom inh 52, HIF-2a inh 41, TWEAK-Fn14 inh 73 | HIF-2a inh conf inactive | HIF-1a counter inactive
Cc1ccccc1Oc1cc(-n2ncc(Cl)c(Cl)c2=O)ncn1	Peg3 prom inh 105, HIF-2a inh 98, TROY signal inh 90, MITF TRPM1 inh 94, LMP1 NFkB inh 93, TWEAK-Fn14 inh 107 | HIF-2a inh conf 100 | HIF-1a counter 106
CC(=O)Oc1ccc(/C=C2/SC(=S)N(Cc3ccccc3)C2=O)cc1	none
CC(NC(=O)CN(c1cccc(C(F)(F)F)c1)S(=O)(=O)c1ccc(Cl)c([N+](=O)[O-])c1)c1ccccc1 (stereo not drawn)	Peg3 prom inh 104, HIF-2a inh 78, MITF TRPM1 inh 79 | HIF-2a inh conf inactive | HIF-1a counter 103
CC(=O)c1cnn(-c2ccccc2)c1C	none
COc1ccc(CNC[C@@H](CCCCN(C)Cc2ccc(OC)cc2)N2C[C@H](c3ccccc3)N(CCc3ccc(Cl)c(Cl)c3)C(=O)C2=O)cc1	Peg3 prom inh 98, HIF-2a inh 97, MITF TRPM1 inh 96, LMP1 NFkB inh 89, TWEAK-Fn14 inh 97 | Mdm2-MdmX confirm 103
CC(C)NCC(O)Cn1c2c(c3ccccc31)CCc1c-2cnn1-c1ccccc1 (stereo not drawn)	Peg3 prom inh 104.3, HIF-2a inh 41.0, MITF TRPM1 inh 85.3 | HIF-2a inh conf inactive | HIF-1a counter 105.4
Cc1ccc(OCCn2cc(C(=S)N3CCCC3)c3ccccc32)cc1C	LMP1 NFkB inh inconclusive | Mdm2-MdmX confirm 100
CCOc1ccc(N2CC(C(=O)Nc3cccc(S(=O)(=O)NC4=NCCC4)c3)CC2=O)cc1 (stereo not drawn)	none
CCCc1c(C(=O)Nc2ccc(N3CCOCC3)cc2)cnn1-c1ccccc1	none
CCNc1nc(C)c2cc(Br)c(=O)n(CC)c2n1	HIF-2a inh 55 | HIF-2a inh conf inactive | HIF-1a counter inactive
O=C(c1cccc(NS(=O)(=O)c2ccccc2)c1)N1CCCC1	none
Cc1ccc(NS(=O)(=O)c2ccc3c(c2)OCCCO3)cc1S(=O)(=O)N1CCOCC1	none
Cc1noc2ncnc(Sc3ccccc3Cl)c12	Peg3 prom inh 115, HIF-2a inh 67, TROY signal inh 54 | HIF-2a inh conf inactive | HIF-1a counter inactive
COC(=O)C12OCC34C(CC5C(C)=C(O)C(=O)CC5(C)C3C(O)C1O)OC(=O)C(OC(=O)C=C(C)C)C24 (stereo not drawn)	Peg3 prom inh 100, HIF-2a inh 68, TROY signal inh 85, MITF TRPM1 inh 72, LMP1 NFkB inh 85, TWEAK-Fn14 inh 95 | HIF-2a inh conf 60 | HIF-1a counter 105
COc1cc(C2c3cc4c(cc3C(O)C3COCC23)OCO4)cc(OC)c1OC (stereo not drawn)	none
